IDH1 R132H inh – blocks human mutant IDH1 R132H enzyme | O75874 | IDH1-R132H enzyme, NADPH consumption, diaphorase/resazurin fluorescence | Potency, µM (top dose mostly 76.6 µM), for the others: top-dose activity change, negative = inhibition, usual class: inhibitors | 0.093% of 390,000 active; further: potency means the concentration at half of the fitted maximal effect; on the % scale 0 is the no-effect control and ±100 the full control effect; nearly all actives have a fitted effect of over 65% in size
Target sequence (O75874 whole entry R132H, stated change not applied): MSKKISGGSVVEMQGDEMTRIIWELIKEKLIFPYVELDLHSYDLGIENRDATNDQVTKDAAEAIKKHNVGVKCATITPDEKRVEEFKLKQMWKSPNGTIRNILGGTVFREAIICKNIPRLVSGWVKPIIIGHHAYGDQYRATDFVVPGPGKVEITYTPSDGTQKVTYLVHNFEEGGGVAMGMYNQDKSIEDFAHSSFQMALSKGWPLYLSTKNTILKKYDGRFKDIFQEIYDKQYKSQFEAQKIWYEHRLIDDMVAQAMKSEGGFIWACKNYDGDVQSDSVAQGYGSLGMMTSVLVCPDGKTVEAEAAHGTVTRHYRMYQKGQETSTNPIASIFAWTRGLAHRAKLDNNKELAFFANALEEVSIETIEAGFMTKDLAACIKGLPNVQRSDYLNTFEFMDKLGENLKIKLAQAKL
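IDH1-R132H (0.5 ug/mL) preincubated 30 min with compound, then NADPH (0.016 mM) and alpha-KG (2 mM) added; 80 min at RT, pH 7.5. Remaining NADPH coupled via diaphorase/resazurin to fluorescence (540/590 nm); concentration-response curves normalized to no-enzyme control.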
HEK293 tox – cytotoxic in the GLP-1 receptor inverse agonist counter-screen; 0.13% of 410,000 active; Potency, µM (highest dose often 38.3 µM), inactives show at the highest dose activity change, negative = inhibition, hits mostly inhibitors; HEK293 cAMP-luciferase reporter cells, luminescence, 24 h;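 further: loss of luciferase light is scored as toxicity; potency means the concentration at half of the fitted maximal effect; on the % scale 0 is the no-effect control and ±100 the full control effect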
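Quantitative HTS format, 1536 wells, 200 cells/uL seeded. Compounds: 23 nL, 24 h, 37 °C. Detection: luciferase reagent, luminescence at 12 min RT; decreased signal taken as cytotoxic.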
GLP1R ag – activates the human GLP-1 receptor; P43220; 0.007% of 380,000 active; Potency, µM (series often up to 45.6 µM), for inactives: at the top dose activation, most hits filed as activators; HEK293 GLP-1R CRE-luciferase, luminescence, 4-6 h; cells express a hypersensitive GLP-1R form; further: potency means the concentration at half of the fitted maximal effect; % of control where 0% means no effect
GLP-1R inv ag – acts as inverse agonist at human GLP-1 receptor. P43220. HEK293 GLP-1R CRE-luciferase, luminescence, 24 h; GLP-1R form is constitutively active. Potency, µM (top dose mostly 38.3 µM), inactives show at the highest dose activity change, negative = inhibition, hits mostly inhibitors. 1.6% of 410,000 active. AID 624417; further: potency means the concentration at half of the fitted maximal effect; on the % scale 0 is the no-effect control and ±100 the full control effect; nearly all actives have a fitted effect of over 55% in size
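Constitutively active GLP-1R drives a cAMP-responsive luciferase in stably transfected HEK293 cells; test compounds are added after overnight (12 h) attachment and left 24 hr, and signal loss in luminescence marks inhibition.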
PTHR1 agonist – PTHR1 (human) receptor agonism. 0.075% of 410,000 active. HEK293 GP2 PTHR1 cells, GloSensor cAMP luminescence, 1 h. Q03431. AID 743266. Potency, µM (highest dose often 115 µM), without a hit: at the highest dose activation, usual class: activators; further: potency means the concentration at half of the fitted maximal effect; nearly all actives have a fitted effect of over 55% in size
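HEK-293-derived GP2 cells expressing PTHR1 and a GloSensor cAMP reporter, 3,000/well, plated overnight, given luciferin plus IBMX (each 0.5 mM as added) for 1 h at 37 °C, then compound for 1 h at 37 °C. Luminescence was read after 15 min at room temperature.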
LDHA inh – LDHA (human) enzyme inhibition; 0.15% of 480,000 active; P00338; activity change, % (values are at about 110 or 230 µM); purified LDHA, NADH/diaphorase-resazurin fluorescence; stronger effect = lower value; in the data active means activity change below about -30%; inconclusive means mostly about -25% to -30%;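 further: plate controls were DMSO wells for no effect and wells without enzyme for full effect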
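Human LDH5 at 2 nM final in Tris HCl pH 7.4 with 0.06 mM NADH and 0.2 mM pyruvate, reacted 5 minutes at room temperature. Remaining NADH coupled via diaphorase/resazurin; resorufin fluorescence read at 0 and 20 minutes, normalized to enzyme-free and DMSO wells.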
An asterisk follows results filed as active; i = inactive; ? = inconclusive; . = no result shown; ! = not confirmed by another sample; [ ] = dose if it differs, or a comment. In the library only some 1.7% were active in any assay of this set; here they are far more common. Unless noted, the call rests on the fitted dose curve; in most records, active means well fitted curve in the direction sought with a large enough effect; inconclusive means small, poorly fitted or top-dose-only effect, or another doubt; inactive means no such curve, though single readings can be large; an effect the other way counts as inactive or inconclusive.

SMILES	IDH1 R132H inh	HEK293 tox	GLP1R ag	GLP-1R inv ag	PTHR1 agonist	LDHA inh
CCc1ccc(-c2cc3c(=O)[nH]nc(SCC(=O)NC(C)C)n3n2)cc1	.	.	.	.	.	0
COc1ccccc1-c1sc2cc3c(cc2c1-c1ccc2c(c1)OCO2)OCO3	-2%[38.3 µM]	4%	3%	?	-30%	2
COc1ccc(C(=O)c2sc(NCc3ccccc3)nc2N)cc1	.	.	.	.	.	12
Cc1c(Cl)ccc2c(C(=O)NCCCn3nccc3C)cc(-c3ccccn3)nc12	-1%	-4%	0%	?	i	-10
Fc1ccc(COc2cccc(CNCC3CCNCC3)c2)cc1	.	.	.	.	.	0
Cc1cccc(N2CCN(C(=O)Cn3ncc4c3-c3cc(C)ccc3OC4)CC2C)c1 (stereo unspecified)	-25%	-12%	.	11µM*	-20%	3
Cc1ccc(CNC(C)C2CC3CCC2C3)s1 (stereo unspecified)	.	.	.	.	.	-3
O=C(CCNS(=O)(=O)c1ccc(Br)cc1)NCCc1ccc(Cl)cc1	-1%	4%	5%	10µM*	-21%	-6
CCC(=O)c1ccc(OCc2ccc(C(=O)c3ccccc3)cc2)cc1	-1%	18%	0%	10µM*	-42%	-4
COc1cc(/C=C2\SC(=Nc3ccccc3)NC2=O)cc(Cl)c1O	0%	56%	36%	75%	-11%	9
CCN(CC)CCCNCC(=O)Nc1cc(C)on1	3%	1%	-1%	-2%	10%	-30*
COc1ccc(OC)c(C(=O)OCc2cccc(C#N)c2)c1	.	.	.	.	.	3
Cc1ccc(N2C(=O)N(CC(=O)Nc3cc(Cl)ccc3C)C(=O)C2C)cc1 (stereo unspecified)	3%	8%	-3%	10µM*	-52%	0
CC(C)OC(=O)/C(C#N)=C/c1c[nH]c2ccccc12	7%	-29%	2%	-23%	-3%	-32*!
O=C(NC1CCCCC1)C(c1cccnc1)N(C(=O)CCl)c1ccc(F)cc1 (stereo unspecified)	-1%	?	-20%	?	-22%	-8
N#CC1(Cc2ccc(Cl)cc2)c2ccccc2C=CN1C(=O)c1ccccc1 (stereo unspecified)	10%	15%	-8%	7.9µM*	i	-5
Cc1ccc(N2C(=O)N(CC(=O)Nc3ccc(C)c(C)c3)C(=O)C2C)cc1 (stereo unspecified)	0%	-5%	-8%	10µM*	i	1
CN1CCN(CCCN2C(=O)CSC2c2ccc(Cl)cc2)CC1 (stereo unspecified)	.	.	.	.	.	-8
CN(C)CCCNC(=O)c1ccc(Cl)c(S(=O)(=O)N2CCCCCC2)c1	-4%	3%	0%	10µM*	-15%	-4
Cc1nnc(SCc2nnc(-c3cccs3)o2)n1Cc1ccccc1	8%	-6%[7.66 µM]	0%	-6%[7.66 µM]	-22%	-3
Cc1ccc(/C=C/C(O)=C2/C(=O)N(C)C3(C)CC2c2ccccc2O3)cc1 (stereo unspecified)	3%	1%	-6%	2.2µM*	-26%	-7
Cc1ccc(S(=O)(=O)N(CC(=O)N2CCc3ccccc3C2)c2ccc(C)c(C)c2)cc1	6%	-9%	.	11µM*	-2%	3
Brc1ccc(N/N=C(/N=Nc2nn[nH]n2)c2ccccc2)cc1	0%	?	9%	1.3µM*	-45%	1
COc1ccc(C(O)(C(=O)NNc2ccc(C)cc2)c2cccs2)cc1 (stereo unspecified)	8%	18%	-5%	2.5µM*	-15%	3
CC(C)c1ccccc1NC(=O)c1ccc2c(c1)CCC2	.	.	.	.	.	2
COc1ccccc1C(CNC(=O)c1ccc(-c2ccccc2Cl)o1)N1CCCC1 (stereo unspecified)	0%	?	21%	4.5µM*	-25%	-13

Screening data as filed in PubChem.
